Activity calls are given as the source filed them.

The source of these data is PubChem BioAssay.

For experiment [1], the system named is PRMT1 (protein arginine N-methyltransferase 1). Briefly: PRMT1 binders on small-molecule microarrays, primary screen, biochemical, small-molecule microarray, 635 nm fluorescence (AID 1088).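 Also: binding of Prmt1 protein to compounds spotted on small-molecule microarray slides.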 The following applies: small-molecule microarray binding, higher = more signal.
Experiment [2] in a line: yeast growth modulation, basal conditions, primary screen, YJM789 clinical isolate, OD600, 24 h (AID 1089).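 Also: growth of clinical yeast isolate S. cerevisiae YJM 789 seeded 1000 cells per well; test concentration not given here.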 The following applies: S. cerevisiae YJM789 growth, higher = more signal, called active from +8 up or from −8 down.
The nature of experiment [3]: fission yeast growth modulation, primary screen, strain 972, OD600, 24 h, no modulator (AID 1090).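 Also: basal condition with compound alone and no growth modifier present; test concentration not given here.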 The following applies: S. pombe 972 growth, higher = more signal, called active from +8 up or from −8 down.
Experiment [4] in a line: S. cerevisiae growth modulation with rapamycin, primary screen, strain BY4716, OD600, 96 h (AID 1091). Also: test concentration not given here. Particulars: higher = more signal, called active from +8 up or from −8 down.
Experiment [5] addresses Torsin-1A-interacting protein 2 (Homo sapiens) (UniProt Q8NFQ8). Briefly: LULL1 binders on small-molecule microarray, primary screen, cell lysate, human LULL1 lysate, 635/667 nm fluorescence (AID 1092).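 Also: probe is lysate of COS7 cells overexpressing human LULL1; score merges per-feature 667 nm fluorescence with signal-to-noise.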 Particulars: hLULL1 lysate binding, 635 nm fluorescence, higher = more signal.
A short description of experiment [6]: E. coli growth modulation, two-sided OD650, primary screen, E. coli filamentation project, strain DRC41, 24 h (AID 1093).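 Also: MC1000 strain lacking acrAB efflux and sulA so SOS filamentation is blocked; test concentration not given here.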 Particulars: OD650, 24 h, higher = more signal, called active from +8 up or from −8 down.
Experiment [7] can be described thus: small-molecule microarray binders of probe aLefty2, primary screen, biochemical, biotinylated probe, 635/667 nm fluorescence (AID 1094).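 Also: score merges spot fluorescence near 667 nm with spot signal-to-noise ratio.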 Particulars: higher = more signal.
Experiment [8] relates to Noggin (protein binding on small-molecule microarray). The experiment is described as follows: Noggin binders on small-molecule microarray, primary screen, biochemical, 635/667 nm fluorescence (AID 1095).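 Also: score merges 667 nm feature fluorescence with signal to noise over triplicate slides.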 The following applies: 635 nm fluorescence, higher = more signal.
The target of experiment [9] is Neurogenic locus notch homolog protein 3 (Homo sapiens) (UniProt Q9UM47). Briefly: NOTCH3 binders on small-molecule microarray, primary screen, biochemical, 635/667 nm fluorescence (AID 1096). The following applies: NOTCH3 binding, 635 nm fluorescence, higher = more signal.
A short description of experiment [10]: small-molecule microarray binders of probe aEGFR, primary screen, biochemical, biotinylated probe, 635/667 nm fluorescence (AID 1097).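 Also: probe is a biotinylated anti-EGFR antibody binding compounds printed on slides; score combines fluorescence near 667 nm and signal to noise of each spot.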 The following applies: higher = more signal.

Chain of Neurogenic locus notch homolog protein 3 (Homo sapiens) (Q9UM47 whole entry, looked up): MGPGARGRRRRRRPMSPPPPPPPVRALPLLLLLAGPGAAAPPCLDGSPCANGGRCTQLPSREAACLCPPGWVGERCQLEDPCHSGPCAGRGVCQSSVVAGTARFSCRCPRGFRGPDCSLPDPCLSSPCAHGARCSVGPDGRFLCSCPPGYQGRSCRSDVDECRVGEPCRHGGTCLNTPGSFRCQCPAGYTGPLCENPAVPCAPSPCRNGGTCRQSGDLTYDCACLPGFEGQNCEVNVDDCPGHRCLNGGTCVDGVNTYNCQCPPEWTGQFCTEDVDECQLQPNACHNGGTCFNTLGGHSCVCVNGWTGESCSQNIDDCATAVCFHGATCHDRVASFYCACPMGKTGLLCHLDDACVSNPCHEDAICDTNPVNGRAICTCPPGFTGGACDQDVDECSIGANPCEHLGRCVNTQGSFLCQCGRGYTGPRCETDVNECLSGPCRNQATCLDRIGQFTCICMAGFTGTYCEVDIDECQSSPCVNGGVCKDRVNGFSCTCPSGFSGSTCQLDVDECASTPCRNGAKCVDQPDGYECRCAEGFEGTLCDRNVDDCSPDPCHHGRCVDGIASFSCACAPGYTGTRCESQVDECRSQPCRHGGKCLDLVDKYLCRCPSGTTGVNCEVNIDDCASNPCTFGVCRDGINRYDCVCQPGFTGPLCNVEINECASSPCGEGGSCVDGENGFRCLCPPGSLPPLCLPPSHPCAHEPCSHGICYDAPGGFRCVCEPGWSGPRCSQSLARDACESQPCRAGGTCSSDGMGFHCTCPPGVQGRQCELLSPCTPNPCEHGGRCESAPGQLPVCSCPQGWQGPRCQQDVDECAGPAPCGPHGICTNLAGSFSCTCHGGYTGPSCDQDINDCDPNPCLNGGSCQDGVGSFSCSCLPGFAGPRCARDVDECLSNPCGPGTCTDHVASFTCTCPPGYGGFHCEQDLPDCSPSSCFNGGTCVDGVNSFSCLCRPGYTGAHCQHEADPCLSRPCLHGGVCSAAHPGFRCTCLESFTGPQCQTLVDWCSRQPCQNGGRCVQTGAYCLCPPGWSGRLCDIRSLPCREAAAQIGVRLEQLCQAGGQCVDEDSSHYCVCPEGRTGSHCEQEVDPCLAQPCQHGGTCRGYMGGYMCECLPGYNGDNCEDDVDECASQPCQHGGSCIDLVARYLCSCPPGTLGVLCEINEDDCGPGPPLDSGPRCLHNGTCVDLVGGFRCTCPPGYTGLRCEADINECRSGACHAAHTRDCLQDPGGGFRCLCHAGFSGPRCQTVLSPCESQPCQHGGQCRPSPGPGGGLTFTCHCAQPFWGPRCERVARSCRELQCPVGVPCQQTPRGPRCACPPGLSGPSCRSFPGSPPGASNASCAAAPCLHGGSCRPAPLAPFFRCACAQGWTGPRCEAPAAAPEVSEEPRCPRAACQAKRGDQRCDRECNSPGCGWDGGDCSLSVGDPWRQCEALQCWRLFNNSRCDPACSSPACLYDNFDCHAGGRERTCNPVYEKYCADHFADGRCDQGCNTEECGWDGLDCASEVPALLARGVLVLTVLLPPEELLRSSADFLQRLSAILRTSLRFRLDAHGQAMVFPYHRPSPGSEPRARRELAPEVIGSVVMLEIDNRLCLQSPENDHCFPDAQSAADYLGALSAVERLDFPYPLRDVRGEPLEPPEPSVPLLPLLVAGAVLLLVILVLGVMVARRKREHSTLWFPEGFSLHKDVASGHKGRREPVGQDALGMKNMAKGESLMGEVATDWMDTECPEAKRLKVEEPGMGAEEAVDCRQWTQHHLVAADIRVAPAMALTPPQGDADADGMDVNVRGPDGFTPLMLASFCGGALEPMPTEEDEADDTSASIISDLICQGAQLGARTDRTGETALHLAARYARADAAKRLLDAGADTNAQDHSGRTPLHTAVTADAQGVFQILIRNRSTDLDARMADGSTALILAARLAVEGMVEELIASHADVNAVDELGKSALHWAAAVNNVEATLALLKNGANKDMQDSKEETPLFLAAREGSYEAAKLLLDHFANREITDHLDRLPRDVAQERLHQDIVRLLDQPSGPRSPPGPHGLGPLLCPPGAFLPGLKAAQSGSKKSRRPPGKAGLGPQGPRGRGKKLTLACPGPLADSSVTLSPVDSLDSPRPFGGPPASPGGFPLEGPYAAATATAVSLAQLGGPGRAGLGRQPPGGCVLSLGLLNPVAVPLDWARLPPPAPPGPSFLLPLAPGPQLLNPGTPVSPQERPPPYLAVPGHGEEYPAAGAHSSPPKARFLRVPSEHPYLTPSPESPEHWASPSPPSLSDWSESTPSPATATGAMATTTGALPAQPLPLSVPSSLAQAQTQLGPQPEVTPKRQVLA
Chain of Torsin-1A-interacting protein 2 (Homo sapiens) (Q8NFQ8 whole entry, looked up): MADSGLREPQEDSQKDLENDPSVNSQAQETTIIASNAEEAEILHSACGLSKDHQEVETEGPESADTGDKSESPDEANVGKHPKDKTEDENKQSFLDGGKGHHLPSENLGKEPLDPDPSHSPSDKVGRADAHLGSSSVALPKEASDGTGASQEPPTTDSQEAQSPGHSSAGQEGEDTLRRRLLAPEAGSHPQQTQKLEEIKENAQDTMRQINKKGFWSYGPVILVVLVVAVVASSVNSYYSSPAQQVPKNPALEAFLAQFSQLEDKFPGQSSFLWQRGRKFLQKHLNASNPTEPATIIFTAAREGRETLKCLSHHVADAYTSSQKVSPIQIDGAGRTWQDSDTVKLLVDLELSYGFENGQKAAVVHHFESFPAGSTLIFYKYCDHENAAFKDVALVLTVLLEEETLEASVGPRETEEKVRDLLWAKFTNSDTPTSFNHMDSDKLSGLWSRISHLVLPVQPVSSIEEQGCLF

On to `C=CCC(OC(C)=O)[C@@H]1[C@@H](N(Cc2ccc(-c3ccccc3)cc2)C(=O)Cc2ccc(F)cc2)c2cc(OCCCO)ccc2N1C(=O)c1ccc2ccccc2c1` (stereo not given in full), for which the composite z-score in experiment [1] is 0.688; in [5] it was 0.437; in [7] it was 0.0002; in experiment [8], 0.289; in experiment [9], 0.147; in [10], -0.109. Moreover, the z-score is 0.245 (inactive) in [2], 0.135 (inactive) in experiment [3], 0.14 (inactive) in [4] and 0.0919 (inactive) in experiment [6].
As to `C=C[C@H](C)[C@@H](OC(=O)Nc1ccc(SC)cc1)c1ccc(O)c2ccccc12`, the composite z-score in experiment [1] was 1.28; in [5] it was 1.89; in experiment [7], -0.0159; in [8], 0.936; in experiment [9] it was 1.11; in experiment [10], 0.137. Also, the z-score in experiment [2] is -24.3 (active); in experiment [3], -20.7 (active); in [4], -1.88 (inactive); in experiment [6] it was 1.22 (inactive).
Consider `COCCOC(=O)N1C(=O)[C@@]2(c3cc(C#CCCO)ccc31)[C@H](c1ccc(O)cc1)N1[C@H](c3ccccc3)[C@H](c3ccccc3)OC(=O)[C@H]1[C@@H]2C(=O)N1CCN(c2ncccn2)CC1`, for which the composite z-score was 1.53 in experiment [1]; 3.17 in experiment [5]; 0.837 in experiment [7]; 1.58 in experiment [8]; 1.01 in experiment [9]; -0.283 in [10]. Further, the z-score was 0.356 (inactive) in [2], 0.686 (inactive) in experiment [3], 1.6 (inactive) in [4] and 0.531 (inactive) in experiment [6].
Regarding `O=C1O[C@H](c2ccccc2)[C@H](c2ccccc2)N2[C@H]1[C@@H](C(=O)NC[C@H](O)c1ccccc1)[C@]1(C(=O)Nc3ccccc31)[C@H]2c1ccc(O)cc1`, the composite z-score in experiment [1] is 1.39; in experiment [5], 2.56; in [7], -0.134; in [8] it was 0.798; in experiment [9], 0.608; in experiment [10] it was -0.108. For the same molecule, the z-score was 0.754 (inactive) in experiment [2], 0.817 (inactive) in experiment [3], 1.7 (inactive) in experiment [4] and -0.408 (inactive) in experiment [6].
As for `CO[C@H]1O[C@H](CO)[C@@H](OC(=O)Nc2ccc(Oc3ccccc3)cc2)[C@H](OC(=O)Nc2ccc3c(c2)OCO3)[C@@H]1OC(=O)Nc1ccc2c(c1)OCO2`, the composite z-score was 1.53 in experiment [1]; 3.04 in [5]; 0.237 in [7]; 0.866 in experiment [8]; 1.07 in experiment [9]; 0.367 in experiment [10]. Moreover, the z-score in experiment [2] was 2.21 (inactive); in experiment [3], 1.22 (inactive); in [4] it was 8.57 (active); in [6] it was 1.36 (inactive).
`CC(C)(C)OC(=O)CC[C@]1(C(N)=O)N=C(c2ccc(OCCCO)cc2)O[C@H]1c1ccccc1`: the composite z-score in experiment [1] stood at 0.735; in experiment [5] it was 3.74; in experiment [7], 0.423; in [8], 0.115; in [9] it was 0.89; in experiment [10] it was 0.372. Further, the z-score in experiment [2] was 0.519 (inactive); in [3] it was 0.256 (inactive); in experiment [4] it was 0.793 (inactive); in [6], 0.152 (inactive).
Regarding `CC1CC/C=C\[C@H]2OC34C=CCN(Cc5ccccc5)C(=O)[C@H]3N(C(C)CO)C(=O)[C@@H]4C2C(=O)O1` (stereo not given in full), the composite z-score in [1] was -0.938; in [5] it was 0.44; in [7], -0.092; in experiment [8], 0.392; in experiment [9], 0.158; in experiment [10] it was -0.0916. For the same molecule, the z-score is -0.875 (inactive) in experiment [2], -1.48 (inactive) in experiment [3], -0.577 (inactive) in [4] and 0.524 (inactive) in [6].
As for `COc1ccc([Si](C)(C)[C@@H]2[C@@H](CCn3cc([C@H](O)c4ccccc4)nn3)O[C@]3(C(=O)N(Cc4cccc(N5CCC5=O)c4)c4ccccc43)[C@H]2C)cc1`, the composite z-score in experiment [1] was -0.284; in [5], 0.167; in experiment [7], -0.0956; in experiment [8], 0.459; in experiment [9], -0.468; in experiment [10], -0.0267. Besides, the z-score in [2] is -0.442 (inactive); in experiment [3], 1.23 (inactive); in [4], 2.14 (inactive); in experiment [6] it was -0.546 (inactive).
For the molecule `COC(=O)c1c(CC[C@@H](CO)NC(=O)N[C@@H](Cc2ccccc2)Cn2cc(-c3ccccn3)nn2)oc(C(=O)N2CCOCC2)c1C(=O)OC`, the composite z-score was 0.278 in [1]; 0.843 in [5]; -0.124 in [7]; 0.227 in [8]; 0.495 in [9]; -0.183 in [10]. In addition, the z-score in [2] was 0.503 (inactive); in [3], 0.82 (inactive); in experiment [4] it was -0.593 (inactive); in [6], -0.613 (inactive).
With `NC(=O)N1C(=O)C2C(C1=O)C1C=C(CCCO)C2C(C2CC2)N1Cc1cc2c(cc1Br)OCO2` (stereo not given), the composite z-score is -0.918 in experiment [1]; 1.36 in [5]; -0.0778 in experiment [7]; -0.0543 in [8]; 0.325 in experiment [9]; -0.13 in experiment [10]. For the same molecule, the z-score in experiment [2] is -1.07 (inactive); in experiment [3], -0.435 (inactive); in experiment [4], -1.22 (inactive); in [6] it was -0.331 (inactive).
Regarding `COCCOC(=O)N1C(=O)[C@@]2(c3cc(C#CCCO)ccc31)[C@H](c1ccc(OCCO)cc1)N1[C@H](c3ccccc3)[C@H](c3ccccc3)OC(=O)[C@H]1[C@@H]2C(N)=O`, the composite z-score in experiment [1] is 1.54; in [5], 2.78; in experiment [7], -0.0383; in experiment [8] it was 0.626; in experiment [9] it was 1.08; in experiment [10], -0.0436. The z-score in [2] is 2.66 (inactive); in experiment [3] it was 0.245 (inactive); in [4] it was 6.06 (inactive); in experiment [6], 0.719 (inactive).
In the case of `N#Cc1ccc(C(O)C2C=CC3C(=O)N(c4ccccc4)C(=O)C3N2Nc2ccccc2F)cc1` (stereo not given), the composite z-score in experiment [1] is 0.713; in experiment [5], 2.93; in [7], -0.113; in [8] it was 0.339; in [9] it was 0.972; in experiment [10], 0.0262. In addition, the z-score was -0.413 (inactive) in experiment [2], 0.135 (inactive) in [3], -0.851 (inactive) in experiment [4] and 0.246 (inactive) in experiment [6].
Turning to `CCC(CC)C(O)C1C=CC2C(=O)N(c3ccccc3)C(=O)C2N1Nc1ccccc1` (stereo not given), the composite z-score in experiment [1] is 1.49; in experiment [5], 3.53; in experiment [7], 0.503; in experiment [8], 0.403; in experiment [9], 1.07; in experiment [10] it was 0.228. The z-score in experiment [2] is 0.296 (inactive); in [3], -0.914 (inactive); in experiment [4], 0.204 (inactive); in experiment [6], 0.272 (inactive).
